# Hit rate of the full screen: of about 400,000 compounds, about 13,000 (3.2%) were called active. Entries that show only a call come without a potency. Inconclusive results (about 18%) are left out. Calls follow the shape of the dose curve; as a rule, active = well fitted cell-killing curve with a large enough effect; inconclusive = small, poorly fitted or top-dose-only effect, or effect the other way; inactive = flat fitted curve, though single readings scatter. The sample as a whole holds a higher share of actives than the screen did.
# Assay: qHTS assay for MDR1-selective chemotherapeutics: Primary screen using the drug-selected MDR subline cells KB-V1; also: nearly all actives have a fitted effect of over 60% in size
# Conditions: KB-V1 MDR cells viability, CellTiter-Glo, 72 h; series mostly up to 46.1 µM
# Excerpt: A prime difficulty in effectively treating cancer is the development of cellular resistance to multiple structurally unrelated anticancer drugs, a phenomenon known as multidrug resistance (MDR). […] Numerous strategies to overcome P-gp-mediated MDR have been explored, including the design of drugs that evade recognition and efflux, and development of inhibitors to block efflux and restore drug accumulation. […] An alternative approach is to exploit resistance by identifying drugs that target MDR cells over the non-resistant parental cells from which they were selected. […] The development of MDR1-selective agents represents a new strategy for resolving multidrug resistance, as it remains a long-standing clinical challenge for cancer chemotherapy.
# Our goal is to identify compounds that selectively kill P-gp-expressing MDR cells. We will identify MDR1-selective compounds by comparing toxicity of compounds in the screening library against parental, drug-naive (KB-3-1) adenocarcinoma cells as well as their drug-selected MDR sub-line (KB-V1). The differential toxicity of compounds against these two cell lines will be used to identify MDR1-selective compounds, whose cytotoxicity is potentiated, rather than diminished, by P-gp expression. This assay will be utilized to conduct a quantitative high-throughput screen (qHTS) in collaboration with the NIH Chemical Genomics Center to identify selective agents, and probe hits arising from the screen will be validated using secondary assays and characterized through a well-established follow-up research program. This screen was run against the entire NCGC library collection of about 400,000 compounds.
# NIH Molecular Libraries Probe Production Network [MLPCN]
# NIH Chemical Genomics Center [NCGC]
# PI: Michael Gottesman, National Cancer Institute, NIH
# Briefly, 5 microL of media containing either KB-V1 cells (columns 1-2, 4-48) are dispensed into Greiner white, treated solid-bottom 1536-well assay plates (media-only control is added to column 3). Compounds are then transferred via Kalypsys pin tool equipped with 1536-pin array (10 nL slotted pins, V&P Scientific, San Diego, CA). Following addition of compound, the plates are incubated at 37 degrees C for 72 hours. CellTiter-Glo (2.5 µL/well) is then added, and the plates are read in a ViewLux reader (Perkin-Elmer, clear luminescence filter, 1 second exposure, 1x binning) following a 10 minute incubation. All cells are dispensed in DMEM phenol-red free media containing 10% FBS.
# Library plates were screened starting from the lowest and proceeding to the highest concentration. Vehicle-only plates, with DMSO being pin-transferred to columns 5-48, will be inserted uniformly at the beginning and the end of each library in order to monitor and record any shifts in the background, which can be affected by reagent dispensers or loss in enzyme activity over time. Screening data will be corrected, normalized, and concentration-effect relationships will be derived by using publicly-available NCGC, NCATS curve fitting algorithms (http://ncgc.nih.gov/pub/openhts).
# Potency is read from the fitted curve at half-maximal effect.
row,Structure (SMILES),Potency
1,O=C1c2ccccc2NC(c2ccc(-c3cccc(Cl)c3)o2)N1O (centres undefined),4.61 µM (active)
2,CN1CCN(C(=O)c2ccc(-c3cc4nc(NCc5cccnc5)n(C)c(=O)c4s3)cc2)CC1,inactive
3,COc1ccc2oc(-c3ccc(C)c(NC(=O)c4sc5ccccc5c4Cl)c3)nc2c1,inactive
4,Cc1ccnc(SCCn2c(N(C)Cc3ccccc3)nc3c2c(=O)n(C)c(=O)n3C)n1,inactive
5,CCN(CC)S(=O)(=O)c1ccc(N2CCOCC2)c(NC(=O)C2COc3ccccc3O2)c1 (centres undefined),inactive
6,CC1(C(=O)NS(=O)(=O)c2cccc(OC(F)F)c2)CCN1C(=O)C1CC1 (centres undefined),inactive
7,O=C(COc1cc(Cl)c(Cl)cc1Cl)NC(=O)NC1CCCC1,inactive
8,CCOc1cccc(-c2nn3c(-c4ccccn4)nnc3s2)c1,5.17 µM (active)
9,CC(C)C1CC2=C(C(=O)OC(C)(C)O2)C(c2ccc(F)cc2)O1 (centres undefined),inactive
10,O=C1c2cccc3cccc(c23)N1CN1CCN(c2ccccn2)CC1,5.8 µM (active)
11,CC1(C(=O)NCc2ccccc2)CSCC(=O)N1CCCn1ccnc1 (centres undefined),inactive
12,CSCCC(C(=O)NC(C)(C)C)n1c(-c2ccccc2)nc2ccccc21 (centres undefined),inactive
13,COc1ccccc1Oc1ccc(S(=O)(=O)Nc2cccnc2)cc1,2.59 µM (active)
14,O=C(Nc1cccn(Cc2ccccc2Cl)c1=O)NC1CCCCC1,inactive
15,COc1ccc(C(=O)NC2CC2)cc1OC1CCN(Cc2ccc(SC)cc2)CC1,inactive
16,c1ccc(Cn2nnc3c(NCC4CC4)ncnc32)cc1,inactive
17,Cc1ccc(OCC(=O)Nc2ccccc2Sc2ccc(Cl)cc2)c([N+](=O)[O-])n1,9.2 µM (active)
18,Cc1nn(CC(=O)NCc2ccccn2)c(C)c1[N+](=O)[O-],inactive
19,O=C(CC(O)(C(F)(F)F)C(F)(F)F)Nc1ccc(Cl)c(Cl)c1,3.26 µM (active)
20,COc1ccc(CCNC(=O)CSc2nc3[nH]ncc3c(=O)n2-c2cccc(C(F)(F)F)c2)cc1OC,inactive
21,O=C(CS(=O)(=O)c1cccc2nsnc12)N1CCN(c2cccc(Cl)c2)CC1,inactive
22,CCCCCc1c(-c2cccc(Br)c2)ncn1CCc1ccccc1OC,11.6 µM (active)
23,CC(=O)c1c(C)[nH]c(C(=O)COC(=O)c2cccs2)c1C,inactive
24,Cc1noc(C)c1NC(=O)N(C)C[C@@H]1Oc2cc(Br)ccc2S(=O)(=O)N([C@@H](C)CO)C[C@H]1C,inactive
25,COc1ccc(C2CC(=O)N(Cc3ccccc3C)c3c2c(C)nn3-c2nc(C)cc(C)n2)c(OC)c1 (centres undefined),inactive

row,Structure (SMILES),Potency
1,COc1ccc2c(c1)O/C(=C\c1ccccc1O)C2=O,inactive
2,CC(C)Oc1ccc(CN2CCC2(C)C(=O)NCc2ccc(C(F)(F)F)cc2)cc1 (centres undefined),inactive
3,COc1ccc(NC(=O)c2ccc3nc(CCc4ccccc4)oc3c2)c(OC)c1,inactive
4,COc1ccc(-c2ccc(C(=O)NC(C)C)c3occc23)c(C)c1,inactive
5,CN(CC(=O)NCC(c1ccccc1)N1CCCC1)S(=O)(=O)c1ccc(Cl)cc1 (centres undefined),20.6 µM (active)
6,Cc1ccc(C)n1NC(=O)c1ccc([N+](=O)[O-])cc1,inactive
7,COc1ccc(OC)c(C(O)c2ncc(-c3cccc(C(F)(F)F)c3)[nH]2)c1 (centres undefined),inactive
8,Cc1ccc(C)c2sc(NC(=O)c3ccc(S(=O)(=O)N4CCCC4)cc3)nc12,inactive
9,O=C(NCc1cccnc1)c1cc(C2CCCCN2C(=O)CCc2ccccc2)on1 (centres undefined),inactive
10,COc1cccc(N(CC(=O)NC2CCCC2)C(=O)Cn2nnc(-c3ccc(C)cc3)n2)c1,inactive
11,O[C@@H]1C[C@H](c2ccccc2)N(Cc2cccs2)C[C@H]1n1cc(C2CC2)nn1,inactive
12,C[C@H]1COc2cc(N3CCSCC3)ccc2S(=O)(=O)N1,inactive
13,CCCCn1c(CNC(=O)C23CC4CC(CC(C4)C2)C3)nnc1SCC(=O)Nc1ccc(C)cc1,inactive
14,CC(=O)c1ccc(NC(=O)c2nc(-c3ccc(C)cc3)n3c2CCCCC3)cc1,20.6 µM (active)
15,Nc1cc(C(F)(F)F)ccc1N1CCOCC1,20.6 µM (active)
16,COC(=O)c1c(C)[nH]c(C(=O)/C=C/c2ccc(Cl)cc2)c1C,14.6 µM (active)
17,O=C(NCc1ccco1)c1cccc(-c2ccc3nncn3c2)c1,inactive
18,CCCNC(=O)c1cc(C2CCCCN2S(=O)(=O)c2ccc(C#N)cc2)on1 (centres undefined),inactive
19,COc1ccc(C(=NN)c2ccc(OC)cc2)cc1,inactive
20,CCCNC(=O)c1cc(C2CCCCN2S(=O)(=O)c2cn(C)cn2)on1 (centres undefined),inactive
21,Cc1ccc(NC(=O)c2cc3cc(C)ccc3n2C)cc1,inactive
22,Cn1ncc(Br)c1C(=O)NCc1cccs1,inactive
23,CCN(CC(=O)Nc1ccc(OC)cc1)C(=O)c1ccc(Cl)c(S(=O)(=O)N2CCCC2)c1,inactive
24,CCCNC(=O)C1(C)CCN(C(=O)c2ccccc2OC(F)(F)F)C1 (centres undefined),inactive
25,Cc1ccccc1-c1nc(SCC(=O)N(C)c2ccccc2)c2c(=O)n(C)c(=O)n(C)c2n1,inactive

row,Structure (SMILES),Potency
1,Cc1ccccc1CN1CCN(C(=O)c2cccc(F)c2)CC1,inactive
2,Cc1cc([N+](=O)[O-])ccc1NC1CCCC1,16.4 µM (active)
3,COc1ccccc1-c1nnc2n1N=C(c1ccc(OC(F)F)c(OCC3CC3)c1)CS2,inactive
4,Cc1cc(OCCCN2CCN(Cc3ccccc3)CC2)ccc1[N+](=O)[O-],inactive
5,COc1ccc(OC)c(NC(=O)C2CCCN2S(=O)(=O)c2ccc3c(c2)CC(C)N3C(C)=O)c1 (centres undefined),inactive
6,O=C1CCCC2=C1[C@@]1(CCC(c3ccccc3)C1)N=C(Nc1nc3ccccc3o1)N2 (some centres undefined),inactive
7,COc1ccc(/C=C/c2ccnc3ccccc23)cc1OC,inactive
8,Cc1ccc(CN(C)C[C@@H]2OCc3cnnn3CCCC(=O)N([C@@H](C)CO)C[C@H]2C)cc1,inactive
9,Cc1ccc(Cc2c(-c3ccc(C)cc3)nc3c4ccccc4ccn23)cc1,inactive
10,CCCN(CCC)S(=O)(=O)c1cc2c(cc1Br)CCN2C(=O)CC,inactive
11,N#Cc1ccc[n+](CC(=O)c2ccc(F)cc2)c1,inactive
12,O=C(/C=C/c1ccccc1)N/C(=C/c1ccccc1)C(=O)Nc1ccccc1O,23.1 µM (active)
13,C[C@@H]1CN([C@@H](C)CO)C(=O)CCCn2nncc2CO[C@@H]1CN(C)S(=O)(=O)c1ccc(-c2ccccc2)cc1,inactive
14,CC(NC(=O)c1ccccc1SCC(=O)N1CCCC1)c1ccccc1 (centres undefined),inactive
15,Cc1cc(Cl)ccc1OCCCC(=O)Nc1cccc(-n2cnnn2)c1,inactive
16,COc1ccc(CC(=O)Nc2ccc(-c3nc4ccccc4s3)c(C)c2)cc1,inactive
17,Cc1cc(C(=O)CCC(=O)NNC(=O)c2ccccc2O)c(C)s1,inactive
18,CCOC(=O)C1(S(=O)(=O)c2ccc(Cl)cc2)CCN(Cc2ccccc2)CC1,20.6 µM (active)
19,CC(=NNC(N)=O)C1CC2CCC1CC2 (centres undefined),inactive
20,COc1cccc(-c2cnc3c(NC(C)=O)cc(-c4cccc(NC(C)=O)c4)cn23)c1,inactive
21,FC(F)(F)c1ccccc1Cc1c(-c2ccccc2)nc2c3ccccc3ccn12,inactive
22,CN1CCN(S(=O)(=O)c2cccc(C(=O)N3CCc4ccccc43)c2)CC1,inactive
23,COc1ccc(-n2nc3c(c2NC(=O)Cc2cccc(C)c2)CS(=O)C3)cc1 (centres undefined),inactive
24,CC1Cc2ccccc2N1C(=O)Cn1cnc2ccccc2c1=O (centres undefined),inactive
25,COc1cc(C2CC(=O)Oc3cc(OC)c(OC)c(OC)c32)cc(OC)c1OC (centres undefined),inactive

row,Structure (SMILES),Potency
1,COC(=O)C1=CN(c2c(C)cc(C)cc2C)C(N)=C(C#N)C1c1cccc(F)c1 (centres undefined),inactive
2,CCc1nc2onc(C)c2c(=O)n1CC(=O)O,inactive
3,Cc1ccc2[nH]c(=O)c(CN(CCCN(C)C)C(=O)Nc3cccc(Cl)c3)cc2c1,18.4 µM (active)
4,CC1(Oc2ccccc2-c2ccno2)CCN(Cc2ccc(-c3ccccc3)o2)C1 (centres undefined),inactive
5,Cc1ccc(-c2cnc(C(O)c3cc(Cl)cc(Cl)c3)[nH]2)cc1 (centres undefined),inactive
6,CC(NC(=O)c1cccc2ccccc12)c1ccc2c(c1)CCCC2 (centres undefined),20.6 µM (active)
7,CC(C)Oc1cc(F)ccc1-c1cc(C(=O)Nc2cccc(Cl)c2)[nH]n1,inactive
8,C[C@H](O)[C@@H]1C(=O)N2CCc3c([nH]c4ccccc34)[C@@H]2C[C@@H]1N(C)C(=O)Nc1ccc(F)cc1,inactive
9,COc1ccc([C@H]2N[C@]3(CCCN(Cc4ccco4)C3=O)[C@H]3C(=O)N(C)C(=O)[C@@H]23)cc1,inactive
10,COc1ccc(C(C(=O)NC2CCCCC2)N(C(=O)CCl)c2ccccc2Cl)cc1 (centres undefined),inactive
11,O=C(c1cnn2c1NC(=C1CC1)C=C2C(F)F)N1CCc2ccccc2C1,inactive
12,COc1ccc(S(=O)(=O)N2CCC(C(=O)N3CCc4ccccc4C3)CC2)cc1OC,13 µM (active)
13,Cc1ccc(CNC(=O)CCc2c(C)nc3c(c(C)nn3-c3ccccc3)c2C)cc1,inactive
14,CC(=O)Nc1ccc2c3c(ccc([N+](=O)[O-])c13)CC2,inactive
15,NC(=O)c1ccccc1N(Cc1ccccc1)S(=O)(=O)c1ccccc1,inactive
16,O=C(Cn1nc(C(F)(F)F)c2c1CCC2)NCc1ccc(F)cc1,11.6 µM (active)
17,CC(C)(C)c1ccc(C(=O)NCCC(=O)NCc2ccco2)cc1,inactive
18,O=C(NCCCN1CCOCC1)C1CCCN(S(=O)(=O)N2CCCCC2)C1 (centres undefined),inactive
19,C[C@H]1CN([C@@H](C)CO)C(=O)CCCn2cc(nn2)CO[C@@H]1CN(C)S(=O)(=O)c1ccc(-c2ccccc2)cc1,inactive
20,COc1cc(/C=N/NC(=O)Nc2ccccc2)ccc1OCCOc1ccccc1C,2.31 µM (active)
21,COc1ccccc1OCc1nc2ccccc2s1,inactive
22,COc1ccccc1-n1c(-c2ccc(C)cc2)cn2c3c(=O)n(C)c(=O)n(C)c3nc12,inactive
23,COc1cc2ccccc2cc1C(=O)Nc1ccc(NC(=O)c2cccs2)cc1,inactive
24,CCOC1=C2CN(S(=O)(=O)c3ccc(C)cc3)[C@H](c3cccs3)C[C@H]2[C@H]2C(=O)N(c3ccccc3)C(=O)[C@H]2C1,inactive

# From PubChem BioAssay AID1347076 (National Center for Advancing Translational Sciences (NCATS), 2019)
